Growth inhibition data for nine compounds are collected here from PubChem BioAssay (NCI).

The panel holds about 79,000 compounds, 15% with a hit somewhere; the sample as a whole holds those more often. A number with no mark means an inactive call. Calls of active or inactive are those of the source. Rule as the data show it: active = growth inhibition above about 70%; inactive = the rest.

The nature of assay [1]: NCI Yeast Anticancer Drug Screen. Data for the rad50 strain (AID 155).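 Also: 0% = growth of vehicle-only cultures of the same strain.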 The note with it: S. cerevisiae rad50 strain growth inhibition, stronger effect = higher value. A digest of the protocol:
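Readout: growth inhibition relative to vehicle-treated cultures. Compound exposure was carried out in a genetically defined yeast strain deficient in DNA damage repair.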

The nature of assay [2]: NCI Yeast Anticancer Drug Screen. Data for the mec2-1 strain (AID 157). The note with it: S. cerevisiae mec2-1 strain, stronger effect = higher value. A digest of the protocol:
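Cells of the genetically defined mec2-1 yeast strain are incubated with test compound. Inhibition of growth is calculated against vehicle-treated controls.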

Assay [3] can be described thus: NCI Yeast Anticancer Drug Screen. Data for the sgs1 mgt1 strain (AID 161).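 Also: 0% = growth of cultures given vehicle only.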 The note with it: S. cerevisiae sgs1 mgt1 strain, stronger effect = higher value. Put shortly:
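Read-out: growth inhibition vs vehicle controls. Cells: mutant yeast strain deficient in DNA damage repair.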

Assay [4] can be described thus: NCI Yeast Anticancer Drug Screen. Data for the cln2 rad14 strain (AID 165).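 Also: 0% = growth equal to vehicle treated cultures.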 The note with it: S. cerevisiae cln2 rad14 strain, stronger effect = higher value. A digest of the protocol: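 The screen exposed genetically defined yeast (cln2 rad14) to test compounds and scored growth inhibition relative to vehicle-treated controls.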
The nature of assay [5]: NCI Yeast Anticancer Drug Screen. Data for the bub3 strain (AID 167). The note with it: S. cerevisiae bub3 mutant strain, stronger effect = higher value. Put shortly: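 Readout: yeast growth inhibition, expressed relative to vehicle-only wells. The test organism is a mutant strain from a panel with lesions in DNA repair or checkpoint genes.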
The nature of assay [6]: NCI Yeast Anticancer Drug Screen. Data for the mlh1 rad18 strain (AID 175). The note with it: S. cerevisiae mlh1 rad18 strain growth inhibition, stronger effect = higher value. A digest of the protocol:
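Compound-treated yeast growth, normalised to vehicle controls. Strain bears defined DNA repair mutations.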

Setting [7] is: at 5.0 µM (retest, dose inferred, filed as 0.5).
Setting [8] is: at 50.0 µM (retest, dose inferred, filed as 5.0).

On to `CC1(C)NNC(=S)NN1`, for which the growth inhibition is 2% in assay [1] (setting [7]); 12% in assay [1] (setting [8]); 5.95% in assay [1] (at 50.0 µM); -3% in assay [2] (setting [7]); 8% in assay [2] (setting [8]); 15.4% in assay [2] (at 50.0 µM). Besides, the growth inhibition is 4% in assay [3] (setting [7]); 14% in assay [3] (setting [8]); 21.3% in assay [3] (at 50.0 µM); 12% in assay [4] (setting [7]); 7% in assay [4] (setting [8]); 9.75% in assay [4] (at 50.0 µM). Further, the growth inhibition in assay [5] (setting [7]) is 23%; in assay [5] (setting [8]), 5%; in assay [5] (at 50.0 µM), 2.4%; in assay [6] (setting [7]), 20%; in assay [6] (setting [8]), 8%; in assay [6] (at 50.0 µM), 41.8%.

Take `C/C(=N/NC(=S)N1CCCC1)c1cccc(/C(C)=N\NC(=S)N2CCCC2)n1`: the growth inhibition in assay [1] (setting [7]) is 11%; in assay [1] (setting [8]) it was 12%; in assay [1] (at 50.0 µM), 15.2%; in assay [2] (setting [7]) it was 13%; in assay [2] (setting [8]) it was 28%; in assay [2] (at 50.0 µM) it was -14.9%. Moreover, the growth inhibition in assay [3] (setting [7]) was -17%; in assay [3] (setting [8]), -4%; in assay [3] (at 50.0 µM), -6.45%; in assay [4] (setting [7]), 1%; in assay [4] (setting [8]), -4%; in assay [4] (at 50.0 µM), -3.15%. Besides, the growth inhibition was -3% in assay [5] (setting [7]); 5% in assay [5] (setting [8]); -8.05% in assay [5] (at 50.0 µM); 17% in assay [6] (setting [7]); 18% in assay [6] (setting [8]); 1.65% in assay [6] (at 50.0 µM).

In the case of `Cc1cc(C)c(C(=O)C(Br)C(Br)c2ccccc2)c(C)c1` (configuration not stated), the growth inhibition in assay [1] (setting [7]) is 54%; in assay [1] (setting [8]) it was 94% (active); in assay [1] (at 50.0 µM), 95.6% (active); in assay [2] (setting [7]), 43%; in assay [2] (setting [8]) it was 97% (active); in assay [2] (at 50.0 µM) it was 95.5% (active). Also, the growth inhibition in assay [3] (setting [7]) is 63%; in assay [3] (setting [8]), 95% (active); in assay [3] (at 50.0 µM) it was 95.8% (active); in assay [4] (setting [7]), 15%; in assay [4] (setting [8]), 91% (active); in assay [4] (at 50.0 µM), 83.4% (active). Also, the growth inhibition in assay [5] (setting [7]) was 47%; in assay [5] (setting [8]), 93% (active); in assay [5] (at 50.0 µM) it was 94.5% (active); in assay [6] (setting [7]) it was 46%; in assay [6] (setting [8]) it was 94% (active); in assay [6] (at 50.0 µM), 95.6% (active).

For `Nc1ccccc1CC(c1c[nH]c2ccccc12)c1c[nH]c2ccccc12`, the growth inhibition in assay [1] (setting [7]) is 4%; in assay [1] (setting [8]), 7%; in assay [1] (at 50.0 µM) it was 94% (active); in assay [2] (setting [7]), 1%; in assay [2] (setting [8]) it was 17%; in assay [2] (at 50.0 µM), 95% (active). The growth inhibition is 1% in assay [3] (setting [7]); 10% in assay [3] (setting [8]); 94.4% (active) in assay [3] (at 50.0 µM); 93% (active) in assay [4] (setting [7]); -7% in assay [4] (setting [8]); 90.5% (active) in assay [4] (at 50.0 µM). Moreover, the growth inhibition in assay [5] (setting [7]) was 2%; in assay [5] (setting [8]), 26%; in assay [5] (at 50.0 µM), 93% (active); in assay [6] (setting [7]), 4%; in assay [6] (setting [8]) it was 27%; in assay [6] (at 50.0 µM) it was 93.8% (active).

On to `Cc1[nH]c2c(C)cccc2c1C1Cc2ccccc2N1` (configuration not stated), for which the growth inhibition in assay [1] (setting [7]) is 3%; in assay [1] (setting [8]) it was 99% (active); in assay [1] (at 50.0 µM), 98.4% (active); in assay [2] (setting [7]), -1%; in assay [2] (setting [8]) it was 99% (active); in assay [2] (at 50.0 µM), 98.8% (active). The growth inhibition in assay [3] (setting [7]) was -12%; in assay [3] (setting [8]) it was 98% (active); in assay [3] (at 50.0 µM), 98.8% (active); in assay [4] (setting [7]), -5%; in assay [4] (setting [8]), 98% (active); in assay [4] (at 50.0 µM), 98.5% (active). The growth inhibition in assay [5] (setting [7]) is 6%; in assay [5] (setting [8]), 98% (active); in assay [5] (at 50.0 µM), 98.7% (active); in assay [6] (setting [7]) it was 4%; in assay [6] (setting [8]), 98% (active); in assay [6] (at 50.0 µM) it was 98.2% (active).

As for `Cc1coc(C)c1C(=S)Nc1ccc(Cl)c(C(=O)OC(C)C)c1`, the growth inhibition in assay [1] (setting [7]) was 6%; in assay [1] (setting [8]), 81% (active); in assay [1] (at 50.0 µM), 84% (active); in assay [2] (setting [7]) it was -8%; in assay [2] (setting [8]), 77% (active); in assay [2] (at 50.0 µM) it was 82.5% (active). For the same compound, the growth inhibition in assay [3] (setting [7]) is -3%; in assay [3] (setting [8]), 81% (active); in assay [3] (at 50.0 µM), 85.2% (active); in assay [4] (setting [7]) it was 20%; in assay [4] (setting [8]) it was 88% (active); in assay [4] (at 50.0 µM) it was 81.8% (active). Also, the growth inhibition in assay [5] (setting [7]) is -15%; in assay [5] (setting [8]) it was 87% (active); in assay [5] (at 50.0 µM) it was 82.9% (active); in assay [6] (setting [7]), -9%; in assay [6] (setting [8]), 86% (active); in assay [6] (at 50.0 µM), 81.6% (active).

For `CC/C(=C(\CC)c1ccc(OCCN2CCOCC2)cc1)c1ccc(OCCN2CCOCC2)cc1`, the growth inhibition in assay [1] (setting [7]) is 47%; in assay [1] (setting [8]) it was 63%; in assay [1] (at 50.0 µM), 82.8% (active); in assay [2] (setting [7]), 36%; in assay [2] (setting [8]), 62%; in assay [2] (at 50.0 µM), 70.5% (active). For the same compound, the growth inhibition in assay [3] (setting [7]) is 67%; in assay [3] (setting [8]), 88% (active); in assay [3] (at 50.0 µM), 89% (active); in assay [4] (setting [7]), 62%; in assay [4] (setting [8]), 64%; in assay [4] (at 50.0 µM), 83.5% (active). Further, the growth inhibition was 59% in assay [5] (setting [7]); 68% in assay [5] (setting [8]); 79.9% (active) in assay [5] (at 50.0 µM); 30% in assay [6] (setting [7]); 72% (active) in assay [6] (setting [8]); 87.8% (active) in assay [6] (at 50.0 µM).

Consider `NNc1ccccc1F`, for which the growth inhibition in assay [1] (setting [7]) was -34%; in assay [1] (setting [8]), 96% (active); in assay [1] (at 50.0 µM), 99.2% (active); in assay [2] (setting [7]) it was -32%; in assay [2] (setting [8]) it was 97% (active); in assay [2] (at 50.0 µM), 99.7% (active). For the same compound, the growth inhibition in assay [3] (setting [7]) was -42%; in assay [3] (setting [8]) it was 92% (active); in assay [3] (at 50.0 µM) it was 97.8% (active); in assay [4] (setting [7]), -41%; in assay [4] (setting [8]) it was 65%; in assay [4] (at 50.0 µM), 98% (active). The growth inhibition was -45% in assay [5] (setting [7]); 44% in assay [5] (setting [8]); 99.2% (active) in assay [5] (at 50.0 µM); -58% in assay [6] (setting [7]); 95% (active) in assay [6] (setting [8]); 98.9% (active) in assay [6] (at 50.0 µM).

With `O=C1OC2=C(CCc3nc(-c4ccccc4)sc32)C(N(c2ccccc2)c2ccccc2)C1(Cl)Cl` (configuration not stated), the growth inhibition in assay [1] (setting [7]) was -4%; in assay [1] (setting [8]), 11%; in assay [1] (at 50.0 µM), 63.6%; in assay [2] (setting [7]), -5%; in assay [2] (setting [8]) it was 12%; in assay [2] (at 50.0 µM), 41.8%. In addition, the growth inhibition in assay [3] (setting [7]) was 1%; in assay [3] (setting [8]), 19%; in assay [3] (at 50.0 µM), 73% (active); in assay [4] (setting [7]) it was -13%; in assay [4] (setting [8]) it was -15%; in assay [4] (at 50.0 µM) it was 60.1%. Also, the growth inhibition in assay [5] (setting [7]) is 0%; in assay [5] (setting [8]), -3%; in assay [5] (at 50.0 µM), 49%; in assay [6] (setting [7]), 2%; in assay [6] (setting [8]), 9%; in assay [6] (at 50.0 µM), 68.7%.
